# Inconclusive results are not listed. A call without a number means that no potency is given here. Active and inactive are the calls of the source. Calls come from the whole dose curve; as a rule, active = well fitted curve in the direction sought with a large enough effect; inconclusive = small, poorly fitted or top-dose-only effect, or another doubt; inactive = no such curve, though single readings can be large; an effect the other way counts as inactive or inconclusive.
# Assays:
# [1] = Cellular viability qHTS for adrenocortical cancer (ACC) cell line SW-13 (AID 1963989); details: SW-13 ACC cells viability, CellTiter-Glo, 48 h; activity (max response): stronger effect = lower value; note: nearly all actives have a fitted effect of over 65% in size;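 for activity (max response): cells grown in serum-free medium with ITS supplement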
# Method in brief: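 48 h treatment, SW-13 in ITS/DMEM serum-free; doses up to 46 uM; readout CellTiter-Glo luminescence; curve fit four-parameter logistic.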
# [2] = Quantitative highthroughput screen to assess conditional lethalithy of NOMO1 cells grown in Human Plasma-Like Medium with dialyzed fetal bovine serum (HPLM+ds) (AID 1963878); details: NOMO1 AML cells in HPLM+ds, CellTiter-Glo viability, 48 h; series mostly up to 45.8 µM; note: nearly all actives have a fitted effect of over 35% in size
# Method in brief: (§1)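 Each medium arm—HPLM with 10% dialyzed FBS, or RPMI1640 with 5 mM glucose and 10% untreated or dialyzed FBS—was screened against an 11-point, 3-fold compound titration for 48 h at 37 °C, with CellTiter-Glo luminescence as endpoint.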
# [3] = Quantitative highthroughput screen to assess conditional lethalithy of NOMO1 cells grown in RPMI1640 with dialyzed fetal bovine serum (RPMI+ds) (AID 1963877); details: NOMO1 in RPMI+dialyzed FBS viability, ATP luminescence, 48 h; series mostly up to 45.8 µM; note: nearly all actives have a fitted effect of over 30% in size
# Method in brief: as §1
# [4] = Quantitative highthroughput screen to assess conditional lethalithy of SEM cells grown in RPMI1640 with dialyzed fetal bovine serum (RPMI+ds) (AID 1963884); details: SEM B-ALL cells, RPMI+dialyzed FBS, CellTiter-Glo viability, 48 h; series mostly up to 45.8 µM; note: nearly all actives have a fitted effect of over 35% in size
# Method in brief: as §1
# [5] = Quantitative highthroughput screen to assess conditional lethalithy of P12 Ichikawa cells grown in RPMI1640 with untreated serum (RPMI+s) (AID 1963881); details: ATP luminescence, 48 h; Potency: viability; series mostly up to 45.8 µM; note: nearly all actives have a fitted effect of over 35% in size
# Method in brief: as §1
# [6] = Quantitative highthroughput screen to assess conditional lethalithy of SEM cells grown in Human Plasma-Like Medium with dialyzed fetal bovine serum (HPLM+ds) (AID 1963882); details: SEM B-ALL cells in HPLM+ds, CellTiter-Glo viability, 48 h; series mostly up to 45.8 µM; note: nearly all actives have a fitted effect of over 35% in size
# Method in brief: as §1
# [7] = Cellular viability qHTS for adrenocortical cancer (ACC) cell line NCI-H295R (AID 1963990); details: CellTiter-Glo ATP luminescence, 48 h; series mostly up to 46.1 µM; note: nearly all actives have a fitted effect of over 60% in size
# Method in brief: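 Compound titrations (up to 46 uM final) are applied to NCI-H295R cultures for 48 h at 37C. Viable cell number is estimated by CellTiter-Glo signal, normalised to DMSO and doxorubicin controls.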
# [8] = Quantitative highthroughput screen to assess conditional lethalithy of P12 Ichikawa cells grown in Human Plasma-Like Medium with dialyzed fetal bovine serum (HPLM+ds) (AID 1963879); details: ATP luminescence, 48 h; Potency: viability; series mostly up to 45.8 µM; note: nearly all actives have a fitted effect of over 35% in size
# Method in brief: as §1
# [9] = Quantitative highthroughput screen to assess conditional lethalithy of P12 Ichikawa cells grown in RPMI1640 with dialyzed fetal bovine serum (RPMI+ds) (AID 1963880); details: ATP luminescence, 48 h; Potency: P12-Ichikawa viability; series mostly up to 45.8 µM; note: nearly all actives have a fitted effect of over 35% in size
# Method in brief: as §1
# [10] = Quantitative highthroughput screen to assess conditional lethalithy of SEM cells grown in RPMI1640 with unreated serum (RPMI+s) (AID 1963883); details: SEM B-ALL cells, CellTiter-Glo viability, 48 h; series mostly up to 45.8 µM; note: nearly all actives have a fitted effect of over 35% in size
# Method in brief: as §1
# Potency is the fitted concentration of half-maximal effect.
smiles,measurement,setting,value
Cn1c(/C=C/CO)c(CO)c2c1C(=O)C=C(N1CC1)C2=O,activity (max response),[1],-6.24% (inactive)
CC=C(C)C(=O)N[C@@H](c1ccccc1)[C@@H](O)C(=O)O[C@H]1C[C@@]2(O)[C@@H](OC(=O)c3ccccc3)[C@@H]3[C@]4(OC(C)=O)CO[C@@H]4C[C@H](O)[C@@]3(C)C(=O)[C@H](OC(C)=O)C(=C1C)C2(C)C,Potency,[2],inactive
CC(C)CC(N(C)C)C1(c2ccc(Cl)cc2)CCC1 (centres undefined),Potency,[3],inactive
same,activity (max response),[1],-12.4% (inactive)
C1=C2CCCN[C@H]2[C@@H]2C[C@H]1[C@@H]1CCCCN1C2,Potency,[4],inactive
C[C@](O)(CS(=O)(=O)c1ccc(F)cc1)C(=O)Nc1ccc(C#N)c(C(F)(F)F)c1,Potency,[5],inactive
same,Potency,[6],inactive
NC1=NC(=O)N2CC12 (centres undefined),Potency,[3],5.26 µM (active)
same,Potency,[5],5.26 µM (active)
same,Potency,[6],3.32 µM (active)
same,Potency,[4],2.96 µM (active)
same,activity (max response),[1],-7.87% (inactive)
same,Potency,[7],inactive
C[C@]12CC[C@H]3[C@@H](CCC4=CC(=O)CC[C@@]43C)[C@H]1CC[C@H]2OC(=O)CCC1CCCC1,Potency,[8],inactive
same,Potency,[9],inactive
same,Potency,[5],inactive
same,Potency,[6],inactive
same,Potency,[10],inactive
same,Potency,[4],inactive
same,activity (max response),[1],-10.5% (inactive)
CC(=O)OCC1=C(C(=O)O)N2C(=O)[C@@H](N)[C@@H]2SC1,Potency,[9],2.35 µM (active)
same,Potency,[6],inactive
same,Potency,[4],inactive
O=C1CCC[C@@H]2[C@H]3CCCN4CCC[C@@H](CN12)[C@@H]34,Potency,[8],inactive
same,Potency,[9],inactive
same,Potency,[5],inactive
same,Potency,[4],inactive
C[C@]12CC[C@H]3[C@@H](CCC4=CC(=O)CC[C@@]43C)[C@H]1CC[C@H]2O,Potency,[3],inactive
same,Potency,[9],inactive
same,Potency,[5],inactive
same,Potency,[6],inactive
C[C@]12Cc3cn[nH]c3C[C@@H]1CC[C@@H]1[C@H]2CC[C@@]2(C)[C@H]1CC[C@]2(C)O,Potency,[9],inactive
same,Potency,[5],inactive
CC=C(C)C(=O)O[C@H]1C(C)=C2[C@@H]3OC(=O)[C@@](C)(O)[C@@]3(O)[C@@H](OC(=O)CCC)C[C@](C)(OC(C)=O)[C@@H]2[C@@H]1OC(=O)CCCCCCC,Potency,[2],0.0662 µM (active)
same,Potency,[8],0.118 µM (active)
same,Potency,[9],0.132 µM (active)
same,Potency,[6],0.059 µM (active)
same,Potency,[10],0.0332 µM (active)
same,Potency,[4],0.0332 µM (active)
CC(=Cc1csc(C)n1)[C@@H]1C[C@H]2O[C@]2(C)CCC[C@H](C)[C@@H](O)[C@@H](C)C(=O)C(C)(C)[C@@H](O)CC(=O)O1,Potency,[3],inactive
same,Potency,[9],inactive
same,Potency,[5],inactive
same,Potency,[6],inactive
CC1=C2C[C@@H]3[C@@H](CC=C4C[C@@H](O)CC[C@@]43C)[C@@H]2CC[C@]12O[C@H]1C[C@H](C)CN[C@H]1[C@H]2C,Potency,[8],inactive
same,Potency,[9],inactive
same,Potency,[5],inactive
C/C(O)=C(\C#N)C(=O)Nc1cc(Br)ccc1Br,activity (max response),[1],-6.51% (inactive)
C[C@@H]1CC[C@@]2(OC1)O[C@H]1C[C@H]3[C@@H]4CC=C5C[C@@H](O[C@@H]6O[C@H](CO)[C@@H](O[C@@H]7O[C@@H](C)[C@H](O)[C@@H](O)[C@@H]7O)[C@H](O)[C@@H]6O[C@@H]6O[C@@H](C)[C@H](O)[C@@H](O)[C@@H]6O)CC[C@]5(C)[C@@H]4CC[C@]3(C)[C@@H]1[C@H]2C,Potency,[8],26.4 µM (active)
same,Potency,[9],23.5 µM (active)
same,Potency,[4],14.8 µM (active)
Cc1ncc2n1-c1ccc(Cl)cc1C(c1ccccc1F)=NC2,activity (max response),[1],-18.8% (inactive)
same,Potency,[7],inactive
CCCN1CCC[C@@H]2Cc3[nH]ncc3C[C@H]21,activity (max response),[1],1.08% (inactive)
same,Potency,[7],inactive
CC(Cc1ccccc1)NCCCCl (centres undefined),activity (max response),[1],-2.78% (inactive)
same,Potency,[7],inactive
CNC(C)Cc1ccccc1OC (centres undefined),activity (max response),[1],-2.94% (inactive)
same,Potency,[7],inactive
C#C[C@]1(O)CC[C@H]2[C@@H]3CCC4=CC(=O)CC[C@]4(C)[C@H]3CC[C@@]21C,activity (max response),[1],3.93% (inactive)
same,Potency,[7],inactive
CN1C[C@@H](NS(=O)(=O)N(C)C)C[C@@H]2c3cccc4c3c(cn4C)C[C@H]21,activity (max response),[1],-2.7% (inactive)
same,Potency,[7],inactive
CCc1cc2c(s1)-n1c(C)nnc1CN=C2c1ccccc1Cl,activity (max response),[1],12.2% (inactive)
same,Potency,[7],inactive
O=C(Nc1ccc(Br)cc1)c1cc(Br)cc(Br)c1O,activity (max response),[1],-19.7% (inactive)
same,Potency,[7],10.3 µM (active)
CC[C@]1(O)CC[C@H]2[C@@H]3CCC4=CCCC[C@@H]4[C@H]3CC[C@@]21C,Potency,[1],3.66 µM (active)
same,Potency,[7],2.91 µM (active)
Oc1ccccc1-c1ccccc1,activity (max response),[1],-7.15% (inactive)
same,Potency,[7],inactive
OC(c1ccccc1)(c1ccccc1)C1CCNCC1,activity (max response),[1],1.1% (inactive)
same,Potency,[7],inactive
Cn1c(CCCCCCC(=O)NO)nc2cc(N(CCCl)CCCl)ccc21,Potency,[1],15.8 µM (active)
same,Potency,[7],8.91 µM (active)
